Source: PubChem BioAssay (Broad Institute)
Tgondii IFNg: blocks Toxoplasma gondii growth in the presence of IFN-gamma. Toxoplasma gondii growth in IFN-gamma-treated host cells; active compounds read low. activity change, negative = inhibition, % (test concentration not listed). AID 1259416. hit rate 3.8% among 69,000; in the data active = activity change below about -70%, passing the limit was not always enough;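 note: host cells are HeLa cells infected with Toxoplasma gondii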
Numbers without * were called inactive; i = inactive; ! = repeats disagree. The full list was thinned out, with hits kept by preference.

SMILES	Tgondii IFNg
Cc1cccc(CO[C@@H]2CC[C@@H]3[C@H]2OCCN3c2ncc(F)cn2)n1	4.6
C[C@H]1[C@@H](O)O[C@@H]2O[C@@]3(C)CC[C@H]4[C@H](C)CC[C@@H]1[C@@]24OO3	-94.3*
c1nc(N2CCC(N3CCCCC3)CC2)c2nc3n(c2n1)CCCCC3	-39.4
Fc1ccc(N2CCCN(Cc3cccs3)CC2)cc1	-3.2
c1ccc(Nc2ncnc3ccccc23)cc1	-60.8
COC(=O)c1cc2n(n1)CCCN(C(=O)Cc1[nH]nc3ccccc13)C2	144.0
Cc1c(C(=O)NCCCN2CCOCC2)cc(C(C)(C)C)n1-c1ccccc1	-17.8
Clc1ccc(C(Cn2ccnc2)OCc2c(Cl)cccc2Cl)c(Cl)c1 (centres undefined)	-69.7
CCOc1ccc(-c2nc3c(s2)CN(C(=O)Nc2ccc(C)cc2C)CC3)cc1	98.1
COc1ccc(C(=O)Nc2ccc(-c3nc(-c4cc(C)ccc4C)co3)cc2)cc1OC	7.0
O=C(Cn1ncc2c(N3CCCCCC3)ncnc21)Nc1ccc(F)cc1	-2.6
OC1(C(F)(F)F)CC(/C=C/c2ccc3c(c2)OCO3)=NN1 (centres undefined)	-86.4*
COCC(=O)N1CCc2c([nH]c3ccccc23)C1c1ccc(F)cc1 (centres undefined)	410.5
O=C(Nc1cccc(Cl)c1)c1nnc(C2CCCN2C(=O)c2cc3ccccc3[nH]2)s1 (centres undefined)	72.8
COC(=O)c1c(NCCc2ccc(Cl)cc2)c2cc(F)ccc2[nH]c1=O	-94.2*
Cc1ccc(CN(C)C(=O)c2ccc(OC3CCN(S(C)(=O)=O)CC3)c(Cl)c2)o1	227.0
FC(F)(F)c1cccc(CN(Cc2ccccn2)CC2CCCO2)c1 (centres undefined)	-9.9
COc1cccc(C(=O)N2CCc3c([nH]c4ccccc34)C2c2ccc(F)cc2)c1 (centres undefined)	i
CC(C)N1CCC2(CC1)CC(NCC1CCOC1)c1ccccc1O2 (centres undefined)	-13.9
Cn1c(COc2ccccc2)nnc1SCC(=O)Nc1ccc2c(c1)n(C)c(=O)n2C	-12.3
N#Cc1cccc(-c2ccc(C3[C@@H]4CN(C(=O)C5CCOCC5)C[C@H]3N4)cc2)c1 (some centres undefined)	-10.1
C=C[C@H]1CN2CC[C@H]1C[C@@H]2[C@H](O)c1ccnc2ccc(OC)cc12	-16.3
C[C@]12CCC(=O)C=C1[C@@H]1C[C@@H]1[C@H]1[C@@H]3[C@@H]4C[C@@H]4[C@@]4(CCC(=O)O4)[C@@]3(C)CC[C@@H]12	-85.0*
CS(=O)(=O)N1CCC2OCCCC2(COc2cccnc2)C1 (centres undefined)	3.7
O=C(NCCc1csc(-c2ccc(F)cc2)n1)c1c(F)cccc1F	-7.1
SMILES	Tgondii IFNg
COc1cccc(CN2CCC3(CC2)CC(OCC2CC2)CO3)c1 (centres undefined)	-13.8
CN(C)c1nc(-c2cnn(C)c2)nc2c1CN(Cc1cccs1)CC2	4.3
Cc1cccc(COCC2CN(S(C)(=O)=O)Cc3ncn(C)c32)n1 (centres undefined)	-2.8
COc1cccc(-c2ccc3c(c2)O[C@@H](CN(C)Cc2cccnc2)[C@@H](C)CN([C@@H](C)CO)S3(=O)=O)c1	-54.6
CCN1c2cc(C)ccc2-n2cccc2C12CCN(C(=O)Nc1ccc(C)cc1)CC2	-74.9*
FC(F)(F)c1cc(N/N=C2/CCSc3sccc32)cc(C(F)(F)F)c1	-103.2*
COc1ccc(CNC(=O)Cn2ncc3c(N4CCN(c5ccccc5)CC4)ncnc32)cc1	-102.2*
O=c1[nH]cnc2c1ncn2[C@H]1CC[C@@H](CO)O1	8.7
CCc1ccc2occ(CC(=O)NCc3n[nH]c4c3CCC4)c2c1	3.6
Nc1ncnc2nc[nH]c12	6.3
Cn1cnc2c(NCc3ccccc3)nc(C3CCN(S(C)(=O)=O)CC3)cc21	-8.0
CN(C)CC/C=C1/c2ccccc2COc2ccc(CC(=O)O)cc21	-1.9
COc1ccccc1NC(=O)CCCCCN1C(=O)c2cccc3cccc(c23)C1=O	20.0
CCOc1ccc(-c2nc(CN(C)S(=O)(=O)c3ccc(C)c(C)c3)c(C)o2)cc1	-102.3*
C=C1c2c(Cl)ccc(O)c2C(=O)C2C(=O)[C@]3(O)C(=O)C(C(N)=O)C(=O)[C@@H](N(C)C)[C@@H]3[C@@H](O)[C@H]12 (some centres undefined)	-32.6
CCCn1cnc(NC(=O)C(C)n2nc(C)cc2C)n1 (centres undefined)	10.0
CCOC(=O)c1c(C)oc2cc(Br)c(OC(C)C(=O)OCC)cc12 (centres undefined)	-10.4
COc1ccc(C)cc1NC(=O)C(=O)NCCc1csc(-c2ccc(C(F)(F)F)cc2)n1	88.0
CCCc1nc(C)cc(N2CC(c3cccnc3)C2)n1	40.5
COC(=O)c1scc(S(=O)(=O)Cc2ccco2)c1N	-2.6
CN(Cc1ccc(-c2ccn[nH]2)s1)Cc1cccc2ncccc12	-47.0
CC(=O)O/N=C1/C(=O)N(Cc2cc(Cl)ccc2Cl)c2ccc(Cl)cc21	-79.2*
O=C(Nc1cccc(C(F)(F)F)c1)N1CCSCC1	-28.8
O=C(CCO)N1CC2CC1C[C@@H]2Oc1cccnc1 (some centres undefined)	27.6
COc1ccccc1CCCNC(=O)[C@@H]1CCC(=O)N1	4.1
SMILES	Tgondii IFNg
Cc1c(NC(=O)COc2ccc3nsnc3c2)n[nH]c1-c1cccs1	117.4
O=C(c1ccc2ccc(N3CCN(c4ncccn4)CC3)n2c1)N1CCCCC1	-6.1
CCn1c(=O)[nH]c2cc(Cl)c(Cl)cc21	-83.8*!
Cc1oc(-c2ccccc2Cl)cc1C(=O)N1CCNC(=O)CC1	-31.4
Nc1nc(=S)c2[nH]cnc2[nH]1	-86.7*
COc1ccc(SCC(O)CNCc2ccc(Cl)cc2)cc1 (centres undefined)	-79.9*
Cn1ccnc1-c1ccc(NCCc2cnn(-c3ccccc3)c2)nn1	55.1
CCN(CC)C(=O)C1Cn2ccnc2C2(CCN(Cc3ccc(C)s3)CC2)O1 (centres undefined)	2.7
O=c1cc(-c2ccc(O)cc2)oc2ccc(O)cc12	-86.6*
COC(=O)CN1C(=O)N(CCc2ccccc2)C2(CCN(Cc3ccncc3)CC2)C1=O	-37.6
COc1ccc(CNC(=O)Cn2ncc3c(N4CCCCC4)ncnc32)c(OC)c1	29.8
O=S(=O)(NC1CC2(CCN(CCO)CC2)Oc2ccccc21)C1CC1 (centres undefined)	10.6
O=C(Cn1ncc2c(N3CCCCC3)ncnc21)NCc1ccco1	21.0
CCn1c(C)nc2cc(NC(=O)c3cnc(N4CCOCC4)nc3)ccc21	-8.3
CN1CCN(CCOc2ccc(C(=O)O)cc2)CC1	62.9
CCOc1ccc(C(=O)NCCc2sc(-c3ccccc3)nc2C)cc1	i
Clc1ccc(-c2nc3c(c(NCCn4cccn4)n2)CNC3)cc1	-8.1
O=C1NCC2(CCCN(C(=O)CCCOCc3ccccc3)C2)O1 (centres undefined)	-50.9
COc1ccccc1-c1nc(CN(C)S(=O)(=O)c2ccc(C)c(C)c2)c(C)o1	-43.7
Cc1nn(C(=O)Nc2cccc(Cl)c2)c(C)c1Cc1csc2ccc(Cl)cc12	-84.9*
C[C@H]1O[C@@H](O[C@H]2[C@@H](O)C[C@H](O[C@H]3[C@@H](O)C[C@H](O[C@H]4CC[C@]5(C)C6CC[C@]7(C)[C@@H](C8=CC(=O)OC8)CC[C@]7(O)C6CC[C@@H]5C4)O[C@@H]3C)O[C@@H]2C)C[C@H](O)[C@@H]1O (some centres undefined)	-79.7*!
NS(=O)(=O)c1ccc(-c2ccc(-c3ccn[nH]3)cc2)c(F)c1	-56.1
CC(C)NC(=O)N1CCN(c2ccc3ccc(C(=O)NC4CCCC4)cn23)CC1	0.9
CCc1ccccc1NC(=O)c1nnn(Cc2nc(-c3cccc(OC)c3OC)oc2C)c1C	-84.5*
C[C@@H]1CN([C@H](C)CO)C(=O)c2cccc(NC(=O)C3CCOCC3)c2O[C@@H]1CN(C)C(=O)Nc1cccc2ccccc12	-8.3
CCOc1ccccc1C(=O)Nc1ccc(S(=O)(=O)Nc2cc(C)on2)cc1	-28.3
CNC(=O)[C@@H]1C[C@@H](N)CN1C(=O)c1cc(C)c(C)s1	58.1
COc1ccccc1C1(O)CCCN(C(=O)c2ccc3nc(C)[nH]c3c2)C1 (centres undefined)	8.1
